In all, about 35,000 sequences were measured (“fluorescence intensity (a.u.)”: median about 10,000, highest 2% from about 52,000 on). Many of the other results were omitted from the sample, so the highest values are more common in it than they were.

This assay concerns the target T1, OsWOX13 (Oryza sativa, UniProt Q5QMM3 1-267).
T1 sequence: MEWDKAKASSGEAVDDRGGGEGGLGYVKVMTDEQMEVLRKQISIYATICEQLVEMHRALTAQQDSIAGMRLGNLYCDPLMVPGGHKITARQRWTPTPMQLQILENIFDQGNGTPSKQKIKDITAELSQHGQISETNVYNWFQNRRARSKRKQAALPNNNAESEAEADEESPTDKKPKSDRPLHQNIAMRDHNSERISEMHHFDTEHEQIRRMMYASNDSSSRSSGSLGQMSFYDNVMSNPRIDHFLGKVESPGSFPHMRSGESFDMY
Put plainly: protein-binding microarray (RPBM); PBS, 2% BSA, 51.3 ng/ul salmon testes DNA, 50 uM zinc acetate, 200 nM TF, 25 C, 1 h; high values mean tight binding. As to conditions: protein: recombinant; tags: N-terminal polyhistidine and DsRed monomer fusion (pET32a); label: CyDye5-dUTP incorporated in the synthesized complementary strand; 3' TTTTT single-stranded linker to array surface; dsDNA, one strand shown. Summed up:
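An Axon 4000B scanner gave the binding signal as per-feature fluorescence intensity in arbitrary units. This followed washing of a custom Agilent array that had been incubated for 1 h at 25 °C with 200 nM protein in PBS, 2% BSA, salmon testes DNA and 50 µM zinc acetate. The proteins were transcription factors fused at the N-terminus to polyhistidine and DsRed, expressed in E. coli BL21-CodonPlus and purified on Ni–NTA.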
Consider “CTATATAAAACTGATTGATTCATATTACTACGACGTTTTACGGAGTCACCTAGTGCAG”, for which the binding signal is 6690 fluorescence intensity (a.u.).

“ATTGATTAGTAGTAATTAATTAGTTATAAACTACACGCGCCGGAGTCACCTAGTGCAG”: the binding signal was 58700 fluorescence intensity (a.u.).

Regarding “TCAAAGTGATTGGTGACACTCTACACAACACACAGTTGAACGGAGTCACCTAGTGCAG”, the binding signal was 28400 fluorescence intensity (a.u.).

Regarding “TCTTAATTGAAAGAGTTTTCATCATGTCTTTCAGTCACCACGGAGTCACCTAGTGCAG”, the binding signal is 53900 fluorescence intensity (a.u.).

On to “CTCGAGGTCAAATCTTGATTAATTATGCTAATTAACGCGACGGAGTCACCTAGTGCAG”, for which the binding signal was 16800 fluorescence intensity (a.u.).

Consider “CAAATGTAATTTCGCACTATTCTTATCTAATGTTTGACATCGGAGTCACCTAGTGCAG”, for which the binding signal is 4370 fluorescence intensity (a.u.).

As to “CGAGCTTTAATCAATTAATCTGGAGTTTAGTGAATATATTCGGAGTCACCTAGTGCAG”, the binding signal was 9200 fluorescence intensity (a.u.).

Consider “TTGATTGATCTTTGGTTGGATGGATGCTTGATGATGTGCTCGGAGTCACCTAGTGCAG”, for which the binding signal was 31900 fluorescence intensity (a.u.).

Consider “ATTAATTATTAATTTACTTTTGACAATTACTAATTAGCCACGGAGTCACCTAGTGCAG”, for which the binding signal is 56700 fluorescence intensity (a.u.).

For the sequence “TAGATTGATCGGACTAACCACCCCATTTTACACCATTTGCCGGAGTCACCTAGTGCAG”, the binding signal was 20900 fluorescence intensity (a.u.).

Turning to “CCCTCCATCCCCTCAGTCCACTCAATCACCACACCAGCCACGGAGTCACCTAGTGCAG”, the binding signal was 3850 fluorescence intensity (a.u.).

As for “AGCTAATAATTACTAATTACTAAGTAATACTTCCTCTGTTCGGAGTCACCTAGTGCAG”, the binding signal was 41700 fluorescence intensity (a.u.).

In the case of “ATATTTTAAATAGTACTAAATTATTCTATAAATTTGGTCACGGAGTCACCTAGTGCAG”, the binding signal was 4350 fluorescence intensity (a.u.).

As to “GCGTCCATCTAATCTAATCTAACCACCCTGCACGAATCGCCGGAGTCACCTAGTGCAG”, the binding signal was 8750 fluorescence intensity (a.u.).

On to “CTCTAGTTGATGATGGAAATCATTGACAAGAACTATAGCACGGAGTCACCTAGTGCAG”, for which the binding signal is 22100 fluorescence intensity (a.u.).

As to “GTCACATCATTCTAATTTCAATTAAACTTCAAATTTTGGCCGGAGTCACCTAGTGCAG”, the binding signal is 12900 fluorescence intensity (a.u.).

As to “CAGCTGTTCTAATGATTTGAGATATATCAAACTTGTCAAACGGAGTCACCTAGTGCAG”, the binding signal is 3250 fluorescence intensity (a.u.).

Turning to “ATCAATCTCAATGGTTAAATGATTGATCTATCATAATTCACGGAGTCACCTAGTGCAG”, the binding signal is 22100 fluorescence intensity (a.u.).

Regarding “CATGTTAATTTGGGACGAGAGTCGGACTCCTATTTCCTTTCGGAGTCACCTAGTGCAG”, the binding signal was 7570 fluorescence intensity (a.u.).

For the sequence “GGGAGAGAATGTGCTAATTAATTGCATGCATGCATGCACGCGGAGTCACCTAGTGCAG”, the binding signal was 12000 fluorescence intensity (a.u.).

As for “TGAGAGTGGCATTTAATTGAATCCTATTATGATGGTGGCACGGAGTCACCTAGTGCAG”, the binding signal was 16100 fluorescence intensity (a.u.).

In the case of “AAGATTTGTCTCATAAATTAGTCGCAATATGTGTAATTAGCGGAGTCACCTAGTGCAG”, the binding signal was 7560 fluorescence intensity (a.u.).

In the case of “TGTTAACTAATTAAATACCCATTATCAAACATTTAATTGACGGAGTCACCTAGTGCAG”, the binding signal was 22900 fluorescence intensity (a.u.).

On to “ATAACTATTTAATTGACATGCAATAAATATAAATGGGTAGCGGAGTCACCTAGTGCAG”, for which the binding signal was 52600 fluorescence intensity (a.u.).

Consider “TGATGAAGATGATGAGCATGTGATTGAGCTGTCTGATTGCCGGAGTCACCTAGTGCAG”, for which the binding signal was 33800 fluorescence intensity (a.u.).

Turning to “TTTGCTAATGACAAATTAATTAGGCTTAATAAATTCGTCTCGGAGTCACCTAGTGCAG”, the binding signal is 41500 fluorescence intensity (a.u.).

For “AAGTTTCAAAATTTAAATTTTGACCGCATGCAGCTGATAACGGAGTCACCTAGTGCAG”, the binding signal was 4610 fluorescence intensity (a.u.).

Regarding “AGCAAAATTGATTGCTAATCTTCGGTGTCCAGCAGAGCCCCGGAGTCACCTAGTGCAG”, the binding signal is 64900 fluorescence intensity (a.u.).

With “CCAATCACATTCACTTTTACAGTTTAGCCCCACCCTCTCCCGGAGTCACCTAGTGCAG”, the binding signal is 4980 fluorescence intensity (a.u.).

For “TTGATTGGAAAGATTGGAAAGAATTGAATGCGAATTGGTACGGAGTCACCTAGTGCAG”, the binding signal is 34500 fluorescence intensity (a.u.).

“ACTGCTAATTAACCCTCTATAAATGCATGCCTCTCACCACCGGAGTCACCTAGTGCAG”: the binding signal was 30400 fluorescence intensity (a.u.).

For “AAATGTCTTGTAGATTGATATATTACATGGAACAAAATTTCGGAGTCACCTAGTGCAG”, the binding signal is 3240 fluorescence intensity (a.u.).

With “CTGTGAATTGATTCATCTCTCACACATGGTTCTCCACTATCGGAGTCACCTAGTGCAG”, the binding signal is 9680 fluorescence intensity (a.u.).

Regarding “TAAAATTGAAAATTTGATTGAAATTGGAACGATGTGATGGCGGAGTCACCTAGTGCAG”, the binding signal is 64500 fluorescence intensity (a.u.).

On to “GTAGGAACACTAATTAATCACTCATTGATATGTGTAATCCCGGAGTCACCTAGTGCAG”, for which the binding signal was 14700 fluorescence intensity (a.u.).

On to “ATTTTACAGGGTGATTTGAACATACAGTAATTATGGCCAACGGAGTCACCTAGTGCAG”, for which the binding signal is 6520 fluorescence intensity (a.u.).

Take “TACTACTAATTATATGCCGATTGAGAGTGTTGTAGCGTCACGGAGTCACCTAGTGCAG”: the binding signal is 17700 fluorescence intensity (a.u.).

Turning to “CTAATTATAAACCTTAATCAGCTAAAATCCTAACCCATCACGGAGTCACCTAGTGCAG”, the binding signal is 3290 fluorescence intensity (a.u.).

Take “GAAATTGAAGATGATGTGACTGAAAAGTTGTGTATATGACCGGAGTCACCTAGTGCAG”: the binding signal was 17200 fluorescence intensity (a.u.).

With “GGTATTACTGACTGGATTACCATGTGTGCGTCACATCGGACGGAGTCACCTAGTGCAG”, the binding signal is 6490 fluorescence intensity (a.u.).

As for “CTTTGACAGATTGGTGGGAGATAAGAGAAATGAGGAGGTGCGGAGTCACCTAGTGCAG”, the binding signal was 51900 fluorescence intensity (a.u.).

On to “CTCAAAAGTTTGGGTTGATCGATCATTTGCCTACCGAAACCGGAGTCACCTAGTGCAG”, for which the binding signal is 65500 fluorescence intensity (a.u.).
